One sequence from publication PMC7862700, “An all-to-all approach to the identification of sequence-specific readers for epigenetic DNA modifications on cytosine” can be followed below.

Assay in all cases: DAPPL (digital affinity profiling via proximity ligation, sequencing); 10 mM Tris-HCl pH 7.5, 50 mM NaCl, 1 mM DTT, 4% glycerol, room temperature, 30 min; GST-TFs on glutathione beads, 16-mer random dsDNA library, 0.1% formaldehyde crosslink after washing; high values mean tight binding
What all share (conditions): protein: recombinant; tags: N-terminal GST; dsDNA, one strand shown

The target of assay [1] is T1, ELK1 (Homo sapiens, UniProt P19419 1-428).
T1 sequence: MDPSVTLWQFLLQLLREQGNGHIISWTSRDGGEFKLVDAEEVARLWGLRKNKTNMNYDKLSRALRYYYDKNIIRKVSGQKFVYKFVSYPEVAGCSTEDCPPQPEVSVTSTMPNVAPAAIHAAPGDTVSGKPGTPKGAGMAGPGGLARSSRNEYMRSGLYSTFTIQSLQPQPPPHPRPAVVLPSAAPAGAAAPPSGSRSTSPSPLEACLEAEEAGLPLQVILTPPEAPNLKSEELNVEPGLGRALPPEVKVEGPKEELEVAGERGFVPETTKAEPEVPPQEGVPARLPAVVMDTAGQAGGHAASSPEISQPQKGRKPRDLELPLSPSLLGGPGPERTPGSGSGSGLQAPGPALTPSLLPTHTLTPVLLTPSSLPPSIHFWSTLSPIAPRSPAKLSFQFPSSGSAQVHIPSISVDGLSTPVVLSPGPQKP
In outline: (§1)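 Binding signal is given per hexamer as its read frequency for a factor divided by its frequency in the tag-only sample. GST-fused human transcription factors were expressed in yeast, captured on glutathione beads, barcoded with DNA and pooled with that sample, then incubated with 200 nmole of a 16-mer random double-stranded DNA library in Tris/NaCl/DTT/glycerol buffer for 30 min at room temperature. The pools were then washed, crosslinked, proximity-ligated, amplified by PCR and sequenced on an Illumina NextSeq500.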

The target of assay [2] is T2, GABPA (Homo sapiens, UniProt Q06546 1-454).
T2 sequence: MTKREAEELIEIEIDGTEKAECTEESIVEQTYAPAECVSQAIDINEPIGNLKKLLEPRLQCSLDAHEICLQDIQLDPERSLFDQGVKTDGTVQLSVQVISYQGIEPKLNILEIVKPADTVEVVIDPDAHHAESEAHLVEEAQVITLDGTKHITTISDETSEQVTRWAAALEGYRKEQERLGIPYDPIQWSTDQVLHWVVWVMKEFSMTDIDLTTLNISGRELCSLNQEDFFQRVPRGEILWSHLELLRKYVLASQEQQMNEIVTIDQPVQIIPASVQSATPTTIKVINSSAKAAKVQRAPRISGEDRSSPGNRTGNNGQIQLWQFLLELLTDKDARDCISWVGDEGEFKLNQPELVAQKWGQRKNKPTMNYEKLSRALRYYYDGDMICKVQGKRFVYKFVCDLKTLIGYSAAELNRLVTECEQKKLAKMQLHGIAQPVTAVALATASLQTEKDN
The method, boiled down: as §1

For assay [3], the target named is T3, ERG (Homo sapiens, UniProt P11308 1-479).
T3 sequence: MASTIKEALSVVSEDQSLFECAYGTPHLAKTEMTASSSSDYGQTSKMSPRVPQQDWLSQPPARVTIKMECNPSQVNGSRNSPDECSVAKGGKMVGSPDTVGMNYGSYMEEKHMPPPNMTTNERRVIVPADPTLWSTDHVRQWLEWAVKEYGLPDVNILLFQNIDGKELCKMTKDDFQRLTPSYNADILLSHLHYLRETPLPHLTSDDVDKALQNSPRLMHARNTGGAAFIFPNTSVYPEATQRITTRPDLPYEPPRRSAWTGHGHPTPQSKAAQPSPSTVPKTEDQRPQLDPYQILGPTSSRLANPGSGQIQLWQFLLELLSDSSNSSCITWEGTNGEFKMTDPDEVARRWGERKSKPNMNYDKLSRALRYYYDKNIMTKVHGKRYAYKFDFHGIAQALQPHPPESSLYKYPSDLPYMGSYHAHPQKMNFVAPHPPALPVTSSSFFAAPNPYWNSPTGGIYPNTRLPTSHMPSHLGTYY
In outline:
as §1

Assay [4] has as its target T4, EHF (Homo sapiens, UniProt Q9NZC4 1-300).
T4 sequence: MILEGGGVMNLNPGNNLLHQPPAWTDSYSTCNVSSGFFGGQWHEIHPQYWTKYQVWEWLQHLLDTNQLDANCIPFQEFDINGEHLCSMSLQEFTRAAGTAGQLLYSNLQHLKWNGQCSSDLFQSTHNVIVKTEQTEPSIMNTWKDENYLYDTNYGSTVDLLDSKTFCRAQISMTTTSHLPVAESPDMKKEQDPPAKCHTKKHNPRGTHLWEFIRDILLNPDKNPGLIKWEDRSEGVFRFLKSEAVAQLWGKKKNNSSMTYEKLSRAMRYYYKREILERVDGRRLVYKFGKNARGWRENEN
In outline:
as §1

Assay [5] deals with SPIB (Homo sapiens, UniProt Q01892 1-262). The method, boiled down: as §1
Sequence of SPIB (Q01892 whole entry): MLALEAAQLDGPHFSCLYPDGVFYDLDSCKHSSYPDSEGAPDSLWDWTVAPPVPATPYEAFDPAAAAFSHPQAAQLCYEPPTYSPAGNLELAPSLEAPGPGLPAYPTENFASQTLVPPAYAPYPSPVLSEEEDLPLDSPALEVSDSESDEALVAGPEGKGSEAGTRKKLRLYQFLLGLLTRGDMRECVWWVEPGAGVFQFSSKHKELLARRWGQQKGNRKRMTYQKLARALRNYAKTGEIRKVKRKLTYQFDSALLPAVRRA
Assay [6] deals with T5, ELK4 (Homo sapiens, UniProt P28324-2 1-405).
T5 sequence: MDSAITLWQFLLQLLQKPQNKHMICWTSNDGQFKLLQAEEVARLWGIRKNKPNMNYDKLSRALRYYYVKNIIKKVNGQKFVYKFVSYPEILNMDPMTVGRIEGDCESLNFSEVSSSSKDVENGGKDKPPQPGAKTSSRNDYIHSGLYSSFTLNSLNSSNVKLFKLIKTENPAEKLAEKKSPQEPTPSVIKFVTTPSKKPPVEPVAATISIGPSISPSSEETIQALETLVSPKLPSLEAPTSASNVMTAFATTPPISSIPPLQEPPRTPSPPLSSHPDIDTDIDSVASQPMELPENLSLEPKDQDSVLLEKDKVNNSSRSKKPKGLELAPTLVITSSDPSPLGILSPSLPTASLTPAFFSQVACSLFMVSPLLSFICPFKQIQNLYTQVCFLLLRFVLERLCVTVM
The method, boiled down:
as §1

Assay [7] concerns the target T6, ETV2 (Homo sapiens, UniProt O00321 1-342).
T6 sequence: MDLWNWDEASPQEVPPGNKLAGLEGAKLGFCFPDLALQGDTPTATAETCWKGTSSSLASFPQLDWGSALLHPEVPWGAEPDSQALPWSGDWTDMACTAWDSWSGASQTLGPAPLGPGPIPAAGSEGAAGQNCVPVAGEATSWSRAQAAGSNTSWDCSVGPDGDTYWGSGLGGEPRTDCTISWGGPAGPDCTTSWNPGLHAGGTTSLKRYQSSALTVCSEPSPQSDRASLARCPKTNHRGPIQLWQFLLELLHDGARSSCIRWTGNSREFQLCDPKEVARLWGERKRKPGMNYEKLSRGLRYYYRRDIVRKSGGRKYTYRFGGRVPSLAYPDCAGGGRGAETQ
The method, boiled down:
as §1

The target in assay [8] is ETV1 (Homo sapiens, UniProt P50549 1-477). In outline: as §1
Sequence of ETV1 (P50549 whole entry): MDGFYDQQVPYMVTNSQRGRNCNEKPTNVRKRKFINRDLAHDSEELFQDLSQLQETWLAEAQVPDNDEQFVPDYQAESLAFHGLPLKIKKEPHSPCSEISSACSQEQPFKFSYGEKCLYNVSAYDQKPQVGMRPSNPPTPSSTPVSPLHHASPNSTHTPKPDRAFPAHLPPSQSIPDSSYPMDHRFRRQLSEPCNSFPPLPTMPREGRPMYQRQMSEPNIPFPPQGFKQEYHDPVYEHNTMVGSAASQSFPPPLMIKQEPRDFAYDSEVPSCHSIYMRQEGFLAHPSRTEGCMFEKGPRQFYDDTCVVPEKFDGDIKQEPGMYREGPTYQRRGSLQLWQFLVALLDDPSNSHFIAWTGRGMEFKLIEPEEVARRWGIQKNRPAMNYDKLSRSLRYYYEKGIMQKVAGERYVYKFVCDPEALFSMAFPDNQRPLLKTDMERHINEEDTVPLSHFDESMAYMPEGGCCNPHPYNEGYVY
Assay [9] deals with T7, ERF (Homo sapiens, UniProt P50548 1-548).
T7 sequence: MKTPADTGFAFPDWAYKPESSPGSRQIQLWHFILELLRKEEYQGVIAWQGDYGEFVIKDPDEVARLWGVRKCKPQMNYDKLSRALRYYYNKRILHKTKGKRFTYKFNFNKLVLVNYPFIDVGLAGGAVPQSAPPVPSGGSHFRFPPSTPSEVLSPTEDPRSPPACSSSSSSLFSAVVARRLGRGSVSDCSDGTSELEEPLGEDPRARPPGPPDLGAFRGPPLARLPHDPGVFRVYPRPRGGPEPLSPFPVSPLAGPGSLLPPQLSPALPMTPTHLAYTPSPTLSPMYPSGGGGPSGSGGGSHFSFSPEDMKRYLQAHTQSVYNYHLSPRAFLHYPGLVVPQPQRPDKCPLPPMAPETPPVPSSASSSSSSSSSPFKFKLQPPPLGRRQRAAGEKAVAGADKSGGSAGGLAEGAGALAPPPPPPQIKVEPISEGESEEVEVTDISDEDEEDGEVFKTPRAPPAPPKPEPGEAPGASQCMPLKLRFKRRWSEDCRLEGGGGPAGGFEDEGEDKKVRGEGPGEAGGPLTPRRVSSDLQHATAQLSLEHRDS
The method, boiled down:
as §1

The target in assay [10] is T8, ETV3L (Homo sapiens, UniProt Q6ZN32 1-361).
T8 sequence: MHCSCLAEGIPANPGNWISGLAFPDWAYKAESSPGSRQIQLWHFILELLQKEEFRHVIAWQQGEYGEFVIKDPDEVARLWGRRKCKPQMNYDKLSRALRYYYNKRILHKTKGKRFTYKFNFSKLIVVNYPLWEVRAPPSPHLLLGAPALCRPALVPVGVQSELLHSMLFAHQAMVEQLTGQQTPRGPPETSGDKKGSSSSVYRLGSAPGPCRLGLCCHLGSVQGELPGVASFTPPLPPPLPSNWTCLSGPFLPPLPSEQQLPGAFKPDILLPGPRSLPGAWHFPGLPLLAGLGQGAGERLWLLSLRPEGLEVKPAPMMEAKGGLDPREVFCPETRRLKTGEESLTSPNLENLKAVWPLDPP
In outline:
as §1

Assay [11] deals with T9, ETV7 (Homo sapiens, UniProt Q9Y603 1-341).
T9 sequence: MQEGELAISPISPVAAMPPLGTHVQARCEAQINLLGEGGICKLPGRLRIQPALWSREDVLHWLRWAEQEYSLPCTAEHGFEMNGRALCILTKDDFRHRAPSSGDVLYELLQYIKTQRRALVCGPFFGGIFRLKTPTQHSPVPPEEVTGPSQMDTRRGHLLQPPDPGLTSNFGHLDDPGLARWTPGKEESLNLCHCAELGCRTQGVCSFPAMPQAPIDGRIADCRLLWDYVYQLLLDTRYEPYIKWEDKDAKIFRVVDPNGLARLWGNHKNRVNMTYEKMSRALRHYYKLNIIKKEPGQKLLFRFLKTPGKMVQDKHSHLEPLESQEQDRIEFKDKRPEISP
In outline:
as §1

For assay [12], the target named is T10, ELF5 (Homo sapiens, UniProt Q9UKW6-2 1-255).
T10 sequence: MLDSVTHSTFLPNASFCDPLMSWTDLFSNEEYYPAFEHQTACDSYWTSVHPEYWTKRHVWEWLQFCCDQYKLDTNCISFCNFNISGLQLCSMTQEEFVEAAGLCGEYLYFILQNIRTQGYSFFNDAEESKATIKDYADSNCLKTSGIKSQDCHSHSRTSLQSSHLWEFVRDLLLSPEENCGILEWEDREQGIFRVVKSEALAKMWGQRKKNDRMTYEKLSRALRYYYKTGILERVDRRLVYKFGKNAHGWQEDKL
In outline: as §1

For the sequence GATTGC, the binding signal in [1] was 1.06 fold enrichment (6-mer frequency, TF over GST control); in assay [2] it was 1.04 fold enrichment (6-mer frequency, TF over GST control); in assay [3], 1.01 fold enrichment (6-mer frequency, TF over GST control); in assay [4], 1.02 fold enrichment (6-mer frequency, TF over GST control); in assay [5] it was 1.05 fold enrichment (6-mer frequency, TF over GST control); in assay [6], 1.04 fold enrichment (6-mer frequency, TF over GST control). The binding signal in assay [7] is 1.09 fold enrichment (6-mer frequency, TF over GST control); in assay [8] it was 1.02 fold enrichment (6-mer frequency, TF over GST control); in assay [9], 1.02 fold enrichment (6-mer frequency, TF over GST control); in assay [10], 1.02 fold enrichment (6-mer frequency, TF over GST control); in [11], 1.03 fold enrichment (6-mer frequency, TF over GST control); in assay [12], 1 fold enrichment (6-mer frequency, TF over GST control).
